Twelve compounds from PubChem BioAssay (NCATS) can be followed below.

Results filed as inconclusive are left out. Active and inactive are the calls of the source. Unless noted, the rule behind the calls is not given here.

The nature of assay [1]: qHTS profiling of the MIPE4 collection as inhibitors of Plasmodium falciparum (3D7) proliferation (AID 743344).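 Note: scaled between DMSO vehicle wells and 0.29 µM artemisinin as full inhibition.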 The note with it: P. falciparum 3D7 in erythrocytes, SYBR Green DNA fluorescence, 72 h; at 28.5 µM unless noted. In a few lines: (§1)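 Parasite DNA was quantified by SYBR Green I fluorescence (ex 485, em 535 nm) after overnight lysis in saponin/Triton buffer at room temperature. Cultures at 0.3% parasitemia and 2.5% hematocrit were first exposed to compound for 72 h at 37 C; signals were normalised to artemisinin (0.29 uM) and vehicle wells.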
A general note: In qHTS, concentration-response curves come from the screen itself.

Assay [2] can be described thus: qHTS profiling of the MIPE4 collection as inhibitors of Plasmodium falciparum (DD2) proliferation (AID 743345). The note with it: P. falciparum Dd2 in erythrocytes, SYBR Green DNA, 72 h; at 28.5 µM unless noted. The method in brief:
as §1

A short description of assay [3]: qHTS profiling of the MIPE4 collection as inhibitors of Plasmodium falciparum (DD2) proliferation (Rep 2) (AID 743346). The note with it: P. falciparum Dd2 in erythrocytes, SYBR Green DNA, 72 h; at 28.5 µM unless noted. The method in brief: as §1
Assay [4] is described as follows: qHTS profiling of the MIPE4 collection as inhibitors of Plasmodium falciparum (HB3) proliferation (AID 743347).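 Note: plate controls were DMSO vehicle wells for no effect and artemisinin wells for full effect.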 The note with it: P. falciparum HB3 in erythrocytes, SYBR Green DNA, 72 h; at 28.5 µM unless noted. In a few lines: as §1
Assay [5] in a line: High-throughput drug toxicity screening in the BPDCN cell line Gen2.2 (AID 1224824).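 Note: cells exposed to compounds for 48 h before reading.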 To be noted: Gen2.2 BPDCN cells; at 45.8 µM (top of the series) unless noted. In a few lines:
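Gen2.2 cells (500/well) in phenol red-free RPMI with 10% FBS were exposed to compounds for 48 h at 37 °C, 5% CO2. Viability was read by CellTiter-Glo luminescence and normalized to DMSO (100%) and 9.2 uM bortezomib (0%).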

A short description of assay [6]: High-throughput drug toxicity screening in the BPDCN cell line Cal-1 (AID 1224825). The note with it: Cal-1 BPDCN cell viability, qHTS; at 45.8 µM (top of the series) unless noted. The method in brief:
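CellTiter-Glo luminescence after 48 h compound exposure; percent activity scaled with DMSO as 100% and bortezomib (9.2 uM final) as 0%. Cal-1 cells seeded at 500/well in RPMI, 10% FBS, no phenol red.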

Assay [7] is described as follows: qHTS assay for measurement of the activity of small molecule inhibitors on Zika virus induced Caspase-3 activity in human iPSC derived neural progenitor cells (hNPCs) (AID 1224857; active = well fitted curve in the direction sought with a large enough effect; an effect the other way counts as inactive or inconclusive; note: nearly all actives have a fitted effect of over 65% in size; note: potency is the fitted concentration of half-maximal effect). The method in brief: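 Caspase-3/7 induction by a 6-hour ZIKV infection was quantified with a luminescent Caspase-Glo 3/7 reagent incubated 30 minutes at room temperature. Compounds were preincubated with hNPCs for 1 hour; inhibition was calculated against uninfected and infected control wells.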

Assay [8] in a line: qHTS assay for measurement of the activity of small molecule inhibitors on Zika virus induced Caspase-3 activity in human astrocytoma cells (AID 1224859; active = well fitted curve in the direction sought with a large enough effect; an effect the other way counts as inactive or inconclusive; note: potency is the fitted concentration of half-maximal effect). In a few lines:
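In SNB-19 cells plated at 250 cells/well and grown 16-20 h, compounds were applied 1 h before ZIKV (2 FFU/cell). Six hours later caspase-3/7 luminescence was recorded.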

Assay [9] is described as follows: qHTS profiling for inhibitors of Plasmodium falciparum (HB3) proliferation (AID 743324; active = well fitted curve in the direction sought with a large enough effect; an effect the other way counts as inactive or inconclusive;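 note: 100% = DMSO vehicle wells and 0% = artemisinin-treated control wells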). The note with it: Plasmodium falciparum HB3 blood-stage proliferation; at 28.7 µM (top of the series) unless noted. In a few lines: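 SYBR Green fluorescence (485 ex/535 em) of lysed cultures, incubated overnight at room temperature in the dark, quantifies parasite DNA. Infected erythrocytes at 0.3% parasitemia and 2.5% hematocrit were exposed 72 h; values normalized to DMSO and 0.29 uM artemisinin controls.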

A short description of assay [10]: qHTS Screen of the MIPE 4.0 Collection Against Ewings Sarcoma (RDES) (AID 1259252; active = well fitted curve in the direction sought with a large enough effect; an effect the other way counts as inactive or inconclusive; note: potency is the fitted concentration of half-maximal effect; nearly all actives have a fitted effect of over 35% in size). The method in brief:
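Viability screen: 48 h incubation at 37C, 95% humidity, 5% CO2 with serially titrated compound, followed by CellTiter-Glo readout.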

With `CC(C)c1c(C(=O)Nc2ccccc2)c(-c2ccccc2)c(-c2ccc(F)cc2)n1CC[C@H](O)C[C@@H](O)CC(=O)O`, in [1], the parasite growth, % of DMSO control worked out at 7.03%. Also, the parasite growth remaining, % of DMSO control (lower = more inhibition) in assay [2] is 82.2%. This compound also showed a parasite growth, % of control (lower = inhibition) in assay [3] of 17.6%. Also, the growth, % of control in [4] was determined as 4.89%. In [5], the cell viability, % of control (lower = more cytotoxic) is 41.5%. For the same compound, the viability (% of control) in [6] is 93.6%. The Potency entry in assay [7] and in [8] was “inactive” throughout.

On to `CC(=O)OCC(=O)[C@@]12OC(C)(C)O[C@H]1C[C@H]1[C@@H]3C[C@H](F)C4=CC(=O)C=C[C@]4(C)[C@@]3(F)[C@@H](O)C[C@@]12C`, for which the parasite growth, % of DMSO control in assay [1] was 51.9%. Further, the parasite growth remaining, % of DMSO control (lower = more inhibition) in assay [2] was determined as 82.3%. Besides, the parasite growth, % of control (lower = inhibition) in assay [3] worked out at 35.9%. In [4], this compound registered a growth, % of control of 61.2%. Further, the cell viability, % of control (lower = more cytotoxic) in [5] worked out at 76.3%. In addition, the viability (% of control) in assay [6] was found to be 56.5%. Further, the Potency entry in assay [7] and in assay [8] was “inactive” each time.

Turning to `CN(C)S(=O)(=O)c1ccc2c(c1)C(=Cc1cc3c([nH]1)CCCC3)C(=O)N2`, the parasite growth remaining, % of DMSO control (lower = more inhibition) in assay [2] came out at 22.5%. For the same compound, the parasite growth, % of control (lower = inhibition) in [3] is 30%. In addition, the growth, % of control in assay [4] was 8.5%. In addition, the cell viability, % of control (lower = more cytotoxic) in assay [5] was 119%. For the same compound, the viability (% of control) in [6] worked out at 35.3%. In addition, the Potency result in assay [7] and in assay [8] was “inactive” each time.

In [1], `NCc1c[nH]c(=S)n1[C@H]1CCc2c(F)cc(F)cc2C1` gave a parasite growth, % of DMSO control of 15.7%. In addition, the parasite growth remaining, % of DMSO control (lower = more inhibition) in assay [2] is 12.9%. Besides, the growth, % of control in assay [4] was found to be 4.48%. Further, the cell viability, % of control (lower = more cytotoxic) in assay [5] was found to be 61.4%. Besides, the viability (% of control) in [6] came out at 34.2%. Also, the Potency result in [7] and in assay [8] was “inactive” each time.

For `Cc1nn(Cc2ccccc2Cl)c(C)c1CN(C)CC(O)COc1ccc(Cl)cc1` (stereo not given), the remaining proliferation (% of control), lower = more inhibition in [9] turned out to be 8.74%. In assay [1], the parasite growth, % of DMSO control amounted to 9.8%. The parasite growth remaining, % of DMSO control (lower = more inhibition) in assay [2] stood at 18.8%. In addition, the parasite growth, % of control (lower = inhibition) in assay [3] turned out to be 16.7%. Also, the growth, % of control in assay [4] was determined as 7.87%. In addition, the cell viability, % of control (lower = more cytotoxic) in [5] stood at 18%. For the same compound, the viability (% of control) in assay [6] was determined as 53.4%. The Potency entry in [7] is “inactive”. In addition, the Potency in assay [10] is 23500 nM (active).

Turning to `CCCCCCOC(=O)N=C(N)c1ccc(NCc2nc3cc(C(=O)N(CCC(=O)OCC)c4ccccn4)ccc3n2C)cc1`, the parasite growth, % of DMSO control in assay [1] was 9.57%. The same compound had a parasite growth, % of control (lower = inhibition) in [3] of 16%. Also, the growth, % of control in [4] came out at 7.43%. Moreover, in [5], the cell viability, % of control (lower = more cytotoxic) was 274%. Further, the viability (% of control) in [6] turned out to be 17.1%. For the same compound, the Potency result in [7] and in assay [8] was “inactive” each time.

`CCN(CCO)CCCOc1ccc2c(Nc3cc(CC(=O)Nc4cccc(F)c4)[nH]n3)ncnc2c1` displayed a parasite growth, % of DMSO control in [1] of 9.18%. In addition, the parasite growth, % of control (lower = inhibition) in assay [3] amounted to 17.8%. The compound also came in with a growth, % of control in [4] of 6.77%. Besides, in [5], the cell viability, % of control (lower = more cytotoxic) turned out to be 90.4%. The viability (% of control) in assay [6] was determined as 15.3%. The Potency result in assay [7] and in [8] was “inactive” in each case.

In assay [1], `CNC(=O)[C@H](Cc1ccccc1)NC(=O)[C@H](CC(C)C)[C@H](CSc1cccs1)C(=O)NO` yielded a parasite growth, % of DMSO control of 4.98%. In [3], this compound had a parasite growth, % of control (lower = inhibition) of 11.7%. In assay [4], this compound registered a growth, % of control of 4.59%. The cell viability, % of control (lower = more cytotoxic) in assay [5] was determined as 63.4%. Also, in assay [6], the viability (% of control) was determined as 56.4%. For the same compound, the Potency result in assay [7] and in assay [8] was “inactive” in each case.

For the compound `CN1CCN2c3ncccc3Cc3ccccc3C2C1` (stereo not given), the parasite growth, % of DMSO control in [1] came out at 85.3%. Further, the parasite growth remaining, % of DMSO control (lower = more inhibition) in [2] was 93.6%. The compound further registered a parasite growth, % of control (lower = inhibition) in assay [3] of 50.4%. In [4], this compound gave a growth, % of control of 75.6%. In addition, the cell viability, % of control (lower = more cytotoxic) in [5] amounted to 260%. In addition, the viability (% of control) in [6] came to 112%. In addition, the Potency entry in [7] and in [8] was “inactive” throughout.

`CN1c2ccccc2C(=O)N2CCc3c([nH]c4ccccc34)C21` (stereo not given) yielded a parasite growth, % of DMSO control in [1] of 94.3%. Besides, the parasite growth remaining, % of DMSO control (lower = more inhibition) in [2] was determined as 103%. The parasite growth, % of control (lower = inhibition) in assay [3] is 90.2%. This compound yielded a growth, % of control in [4] of 55%. In addition, the cell viability, % of control (lower = more cytotoxic) in [5] was 54.1%. Moreover, in assay [6], the viability (% of control) is 97%. Also, the Potency result in [7] and in assay [8] was “inactive” each time.

In the case of `O=C(C=Cc1ccc(O)cc1)c1ccc(O)cc1O`, the parasite growth remaining, % of DMSO control (lower = more inhibition) in assay [2] was 52.6%. This compound also displayed a parasite growth, % of control (lower = inhibition) in [3] of 39.1%. In [4], this compound came in with a growth, % of control of 15.1%. In addition, the cell viability, % of control (lower = more cytotoxic) in assay [5] is 1.49%. Also, the viability (% of control) in assay [6] is 4.05%. The Potency in assay [7] is 1660 nM (active); in [8], 2090 nM (active).

Consider `CN[C@@H]1[C@@H](O)[C@@H](O[C@@H]2[C@@H](O)[C@H](O[C@H]3O[C@H](CN)[C@@H](O)[C@H](O)[C@@H]3O)[C@@H](N)C[C@@H]2NC(=O)[C@@H](O)CN)OC[C@]1(C)O`, for which, in assay [2], the parasite growth remaining, % of DMSO control (lower = more inhibition) is 99.3%. Also, in [3], the parasite growth, % of control (lower = inhibition) amounted to 90.7%. The compound also had a growth, % of control in assay [4] of 53.1%. Further, in assay [5], the cell viability, % of control (lower = more cytotoxic) turned out to be 111%. Also, the viability (% of control) in assay [6] is 100%. The Potency entry in assay [7] and in assay [8] was “inactive” each time.
